Drawing on publication PMC7862700, “An all-to-all approach to the identification of sequence-specific readers for epigenetic DNA modifications on cytosine”, this text covers binding signal for one sequence.

Assay in all cases: DAPPL (digital affinity profiling via proximity ligation, sequencing); 10 mM Tris-HCl pH 7.5, 50 mM NaCl, 1 mM DTT, 4% glycerol, room temperature, 30 min; GST-TFs on glutathione beads, 16-mer random dsDNA library, 0.1% formaldehyde crosslink after washing; high values mean tight binding
One test deals with T1, FEV (Homo sapiens, UniProt Q99581 1-238).
T1 sequence: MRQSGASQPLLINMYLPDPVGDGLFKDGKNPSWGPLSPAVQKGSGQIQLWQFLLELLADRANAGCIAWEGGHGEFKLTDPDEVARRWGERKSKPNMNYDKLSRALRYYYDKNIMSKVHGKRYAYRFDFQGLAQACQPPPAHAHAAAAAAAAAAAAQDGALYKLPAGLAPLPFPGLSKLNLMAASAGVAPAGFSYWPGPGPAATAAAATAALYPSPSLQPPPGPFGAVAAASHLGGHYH
As to conditions: protein: recombinant; tags: N-terminal GST; dsDNA, one strand shown. Summed up:
(§1)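 Human transcription factors were made in yeast as GST fusions, captured on glutathione beads and barcoded with DNA. With a tag-only sample included, the pool was incubated with 200 nmole of a random double-stranded 16-mer DNA library in Tris/NaCl/DTT/glycerol buffer at room temperature for 30 min, then crosslinked with 0.1% formaldehyde after washing, ligated by proximity, amplified and sequenced. For binding signal, each hexamer's read frequency for a factor is divided by its frequency for the tag-only sample.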

A further test deals with ETV5 (Homo sapiens, UniProt P41161 1-510). As to conditions: protein: recombinant; tags: N-terminal GST; dsDNA, one strand shown. Summed up:
as §1

Another test deals with HSF1 (Homo sapiens, UniProt Q00613 1-529). As to conditions: protein: recombinant; tags: N-terminal GST; chain copies: 3; dsDNA, one strand shown. Summed up:
as §1

The target in a further test is T2, SPIC (Homo sapiens, UniProt Q8N5J4 1-248).
T2 sequence: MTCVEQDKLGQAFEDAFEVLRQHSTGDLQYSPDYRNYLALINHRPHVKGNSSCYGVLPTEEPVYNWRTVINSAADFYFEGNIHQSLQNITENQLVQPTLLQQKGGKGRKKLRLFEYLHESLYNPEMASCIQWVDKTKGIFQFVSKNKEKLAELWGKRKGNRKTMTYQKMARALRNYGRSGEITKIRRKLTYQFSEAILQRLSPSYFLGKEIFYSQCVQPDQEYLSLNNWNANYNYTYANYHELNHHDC
Conditions: protein: recombinant; tags: N-terminal GST; dsDNA, one strand shown. Summed up: as §1

A further test addresses ELF4 (Homo sapiens, UniProt Q99607 1-663). Conditions: protein: recombinant; tags: N-terminal GST; dsDNA, one strand shown. Summed up: as §1
The target in another test is T3, ELK4 (Homo sapiens, UniProt P28324-2 1-405).
T3 sequence: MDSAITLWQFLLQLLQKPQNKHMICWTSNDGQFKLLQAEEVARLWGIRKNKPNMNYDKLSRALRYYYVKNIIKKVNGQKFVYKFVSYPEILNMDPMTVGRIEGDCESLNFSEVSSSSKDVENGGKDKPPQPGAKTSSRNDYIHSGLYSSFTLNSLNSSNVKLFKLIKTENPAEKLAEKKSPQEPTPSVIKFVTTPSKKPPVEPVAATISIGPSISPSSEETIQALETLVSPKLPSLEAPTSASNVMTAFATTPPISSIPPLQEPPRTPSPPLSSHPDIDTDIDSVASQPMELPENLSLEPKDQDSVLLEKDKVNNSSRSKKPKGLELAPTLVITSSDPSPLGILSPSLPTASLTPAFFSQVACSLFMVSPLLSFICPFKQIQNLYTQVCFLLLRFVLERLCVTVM
As to conditions: protein: recombinant; tags: N-terminal GST; dsDNA, one strand shown. The essentials:
as §1

For another test, the target named is T4, ETV2 (Homo sapiens, UniProt O00321 1-342).
T4 sequence: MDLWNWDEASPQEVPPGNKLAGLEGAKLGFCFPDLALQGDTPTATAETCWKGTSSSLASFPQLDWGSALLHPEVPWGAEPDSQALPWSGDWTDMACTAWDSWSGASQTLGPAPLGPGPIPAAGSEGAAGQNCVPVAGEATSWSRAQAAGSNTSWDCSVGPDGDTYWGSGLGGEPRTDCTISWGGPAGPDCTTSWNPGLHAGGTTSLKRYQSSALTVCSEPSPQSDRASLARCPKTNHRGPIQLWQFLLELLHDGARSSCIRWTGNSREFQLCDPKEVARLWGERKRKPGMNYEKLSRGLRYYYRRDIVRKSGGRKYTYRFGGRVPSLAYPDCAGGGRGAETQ
Conditions: protein: recombinant; tags: N-terminal GST; dsDNA, one strand shown. The essentials: as §1

Another test has as its target T5, ELF3 (Homo sapiens, UniProt P78545 1-371).
T5 sequence: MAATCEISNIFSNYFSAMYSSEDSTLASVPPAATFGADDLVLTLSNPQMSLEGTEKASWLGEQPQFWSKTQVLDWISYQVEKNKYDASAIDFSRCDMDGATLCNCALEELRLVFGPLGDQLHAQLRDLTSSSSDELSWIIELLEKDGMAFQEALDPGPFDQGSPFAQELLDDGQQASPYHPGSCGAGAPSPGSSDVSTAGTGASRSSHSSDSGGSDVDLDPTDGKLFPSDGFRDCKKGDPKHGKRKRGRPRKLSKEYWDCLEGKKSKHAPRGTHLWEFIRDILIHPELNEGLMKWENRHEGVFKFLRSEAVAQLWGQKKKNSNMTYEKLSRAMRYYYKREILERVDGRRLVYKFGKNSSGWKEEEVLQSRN
As to conditions: protein: recombinant; tags: N-terminal GST; dsDNA, one strand shown. The essentials:
as §1

The target of the next test is CRX (Homo sapiens, UniProt O43186 1-299). As to conditions: protein: recombinant; tags: N-terminal GST; dsDNA, one strand shown. The essentials:
as §1

The next test addresses ETV1 (Homo sapiens, UniProt P50549 1-477). As to conditions: protein: recombinant; tags: N-terminal GST; dsDNA, one strand shown. The essentials: as §1
The target of another test is T6, ERF (Homo sapiens, UniProt P50548 1-548).
T6 sequence: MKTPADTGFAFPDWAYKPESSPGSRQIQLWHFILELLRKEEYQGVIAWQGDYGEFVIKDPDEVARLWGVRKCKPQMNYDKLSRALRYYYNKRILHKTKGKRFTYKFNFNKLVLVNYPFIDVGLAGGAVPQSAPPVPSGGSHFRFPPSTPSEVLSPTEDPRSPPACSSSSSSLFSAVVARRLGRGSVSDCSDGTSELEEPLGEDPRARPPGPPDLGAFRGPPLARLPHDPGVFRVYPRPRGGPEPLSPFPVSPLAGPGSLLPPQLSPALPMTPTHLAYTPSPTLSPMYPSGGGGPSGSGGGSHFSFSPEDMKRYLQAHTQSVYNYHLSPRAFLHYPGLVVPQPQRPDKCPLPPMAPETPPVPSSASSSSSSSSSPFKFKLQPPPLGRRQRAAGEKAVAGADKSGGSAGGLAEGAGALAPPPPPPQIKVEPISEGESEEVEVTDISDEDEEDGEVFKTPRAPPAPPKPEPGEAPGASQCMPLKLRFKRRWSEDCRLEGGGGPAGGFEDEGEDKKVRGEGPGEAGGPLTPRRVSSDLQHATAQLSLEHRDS
As to conditions: protein: recombinant; tags: N-terminal GST; dsDNA, one strand shown. The essentials:
as §1

The target of a further test is T7, ETV3L (Homo sapiens, UniProt Q6ZN32 1-361).
T7 sequence: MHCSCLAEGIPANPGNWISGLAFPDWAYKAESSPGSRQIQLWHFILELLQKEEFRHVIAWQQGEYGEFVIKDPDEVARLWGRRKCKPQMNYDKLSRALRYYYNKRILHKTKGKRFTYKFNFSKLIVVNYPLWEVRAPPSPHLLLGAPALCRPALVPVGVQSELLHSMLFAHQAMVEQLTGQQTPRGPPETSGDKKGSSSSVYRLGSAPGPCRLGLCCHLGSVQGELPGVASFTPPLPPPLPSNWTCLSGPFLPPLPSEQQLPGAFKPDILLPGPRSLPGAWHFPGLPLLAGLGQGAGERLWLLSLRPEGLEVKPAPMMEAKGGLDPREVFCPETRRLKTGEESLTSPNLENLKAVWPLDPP
As to conditions: protein: recombinant; tags: N-terminal GST; dsDNA, one strand shown. Summed up: as §1

A further test addresses T8, ETS2 (Homo sapiens, UniProt P15036 1-469).
T8 sequence: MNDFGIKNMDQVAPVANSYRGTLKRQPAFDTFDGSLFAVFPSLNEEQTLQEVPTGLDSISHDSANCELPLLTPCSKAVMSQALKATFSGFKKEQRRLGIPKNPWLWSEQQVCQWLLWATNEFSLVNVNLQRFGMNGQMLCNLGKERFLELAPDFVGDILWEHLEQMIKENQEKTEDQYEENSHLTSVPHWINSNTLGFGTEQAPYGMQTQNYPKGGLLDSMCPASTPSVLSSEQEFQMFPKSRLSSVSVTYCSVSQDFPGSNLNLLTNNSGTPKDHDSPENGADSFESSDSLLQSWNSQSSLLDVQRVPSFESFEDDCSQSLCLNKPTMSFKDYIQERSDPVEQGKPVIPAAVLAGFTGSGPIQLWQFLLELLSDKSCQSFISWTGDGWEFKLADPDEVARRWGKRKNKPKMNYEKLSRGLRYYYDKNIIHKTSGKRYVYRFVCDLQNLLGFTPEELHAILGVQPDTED
Conditions: protein: recombinant; tags: N-terminal GST; dsDNA, one strand shown. Summed up: as §1

A further test has as its target T9, SPDEF (Homo sapiens, UniProt O95238 1-335).
T9 sequence: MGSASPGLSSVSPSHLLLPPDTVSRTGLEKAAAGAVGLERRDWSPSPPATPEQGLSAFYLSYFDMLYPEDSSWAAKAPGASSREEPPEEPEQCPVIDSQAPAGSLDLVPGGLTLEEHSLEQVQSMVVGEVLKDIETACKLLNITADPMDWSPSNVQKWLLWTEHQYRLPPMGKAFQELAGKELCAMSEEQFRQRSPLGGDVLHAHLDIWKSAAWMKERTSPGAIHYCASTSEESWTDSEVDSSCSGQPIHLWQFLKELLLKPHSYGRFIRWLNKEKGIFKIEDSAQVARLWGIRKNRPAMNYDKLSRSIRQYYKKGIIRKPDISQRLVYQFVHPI
Conditions: protein: recombinant; tags: N-terminal GST; dsDNA, one strand shown. Summed up: as §1

In the next test the target is T10, ETV7 (Homo sapiens, UniProt Q9Y603 1-341).
T10 sequence: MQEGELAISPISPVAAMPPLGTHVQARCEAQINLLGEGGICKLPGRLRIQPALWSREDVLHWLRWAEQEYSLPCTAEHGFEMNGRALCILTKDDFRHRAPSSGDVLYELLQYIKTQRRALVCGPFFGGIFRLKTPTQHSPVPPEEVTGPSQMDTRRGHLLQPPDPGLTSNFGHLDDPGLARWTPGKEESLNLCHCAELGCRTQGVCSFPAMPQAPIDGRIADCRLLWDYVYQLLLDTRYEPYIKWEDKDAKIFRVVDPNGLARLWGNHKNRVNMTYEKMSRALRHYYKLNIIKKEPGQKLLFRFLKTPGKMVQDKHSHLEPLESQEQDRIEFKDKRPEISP
As to conditions: protein: recombinant; tags: N-terminal GST; dsDNA, one strand shown. Summed up: as §1

In a further test the target is T11, ELF5 (Homo sapiens, UniProt Q9UKW6-2 1-255).
T11 sequence: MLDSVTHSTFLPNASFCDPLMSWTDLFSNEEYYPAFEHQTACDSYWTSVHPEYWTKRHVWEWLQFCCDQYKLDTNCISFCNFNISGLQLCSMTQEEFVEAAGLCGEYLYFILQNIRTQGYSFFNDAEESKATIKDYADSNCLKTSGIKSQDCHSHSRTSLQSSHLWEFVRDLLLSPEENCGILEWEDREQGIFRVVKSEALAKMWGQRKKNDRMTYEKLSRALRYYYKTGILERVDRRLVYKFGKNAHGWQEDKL
Conditions: protein: recombinant; tags: N-terminal GST; dsDNA, one strand shown. The essentials: as §1

In another test the target is T12, ETV3 (Homo sapiens, UniProt P41162-2 1-143).
T12 sequence: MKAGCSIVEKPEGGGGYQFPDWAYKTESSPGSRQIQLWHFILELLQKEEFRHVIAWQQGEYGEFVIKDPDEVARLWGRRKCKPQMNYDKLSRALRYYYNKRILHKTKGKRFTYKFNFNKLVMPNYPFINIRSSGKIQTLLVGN
As to conditions: protein: recombinant; tags: N-terminal GST; dsDNA, one strand shown. The essentials: as §1

In a further test the target is ETV6 (Homo sapiens, UniProt P41212 1-452). Conditions: protein: recombinant; tags: N-terminal GST; dsDNA, one strand shown. Summed up: as §1
Chain of ETV6 (P41212 whole entry): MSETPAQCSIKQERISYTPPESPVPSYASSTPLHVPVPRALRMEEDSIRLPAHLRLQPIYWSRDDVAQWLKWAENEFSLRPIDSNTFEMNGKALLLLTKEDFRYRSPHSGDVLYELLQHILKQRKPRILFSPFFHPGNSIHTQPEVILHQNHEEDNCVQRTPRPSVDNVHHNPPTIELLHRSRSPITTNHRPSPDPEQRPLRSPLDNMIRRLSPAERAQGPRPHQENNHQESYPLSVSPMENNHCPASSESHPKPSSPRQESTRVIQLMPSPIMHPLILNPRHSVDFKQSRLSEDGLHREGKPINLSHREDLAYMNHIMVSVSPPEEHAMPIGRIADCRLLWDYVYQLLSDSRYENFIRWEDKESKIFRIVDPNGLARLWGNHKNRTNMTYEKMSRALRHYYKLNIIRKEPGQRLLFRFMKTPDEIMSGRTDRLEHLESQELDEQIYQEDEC

Chain of ETV1 (P50549 whole entry): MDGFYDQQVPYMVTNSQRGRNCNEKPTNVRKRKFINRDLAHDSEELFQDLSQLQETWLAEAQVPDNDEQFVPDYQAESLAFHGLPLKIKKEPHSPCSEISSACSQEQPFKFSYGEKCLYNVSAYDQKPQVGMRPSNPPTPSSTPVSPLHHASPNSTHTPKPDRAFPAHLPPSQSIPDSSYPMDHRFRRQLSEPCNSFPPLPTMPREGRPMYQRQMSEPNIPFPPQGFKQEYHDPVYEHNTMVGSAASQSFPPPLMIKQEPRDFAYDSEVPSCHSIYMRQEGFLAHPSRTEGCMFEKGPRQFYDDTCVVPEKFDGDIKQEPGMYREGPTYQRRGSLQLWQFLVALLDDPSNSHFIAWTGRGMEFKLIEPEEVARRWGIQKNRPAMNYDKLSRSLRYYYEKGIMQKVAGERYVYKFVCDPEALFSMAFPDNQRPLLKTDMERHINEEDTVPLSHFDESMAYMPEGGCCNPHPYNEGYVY
Chain of ETV5 (P41161 whole entry): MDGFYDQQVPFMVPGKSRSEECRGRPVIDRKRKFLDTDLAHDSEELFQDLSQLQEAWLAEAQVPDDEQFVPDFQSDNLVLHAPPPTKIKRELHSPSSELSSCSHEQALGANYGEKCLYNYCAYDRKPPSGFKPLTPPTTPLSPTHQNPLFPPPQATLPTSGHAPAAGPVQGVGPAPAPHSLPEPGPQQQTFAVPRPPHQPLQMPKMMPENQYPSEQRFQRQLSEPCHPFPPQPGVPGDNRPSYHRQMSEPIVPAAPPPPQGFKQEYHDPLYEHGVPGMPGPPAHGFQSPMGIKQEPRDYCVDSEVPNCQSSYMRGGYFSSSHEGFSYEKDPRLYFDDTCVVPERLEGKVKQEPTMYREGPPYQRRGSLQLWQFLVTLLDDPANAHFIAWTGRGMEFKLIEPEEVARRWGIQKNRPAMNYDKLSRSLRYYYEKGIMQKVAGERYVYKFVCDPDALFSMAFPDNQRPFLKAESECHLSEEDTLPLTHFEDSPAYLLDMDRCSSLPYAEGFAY
Chain of ELF4 (Q99607 whole entry): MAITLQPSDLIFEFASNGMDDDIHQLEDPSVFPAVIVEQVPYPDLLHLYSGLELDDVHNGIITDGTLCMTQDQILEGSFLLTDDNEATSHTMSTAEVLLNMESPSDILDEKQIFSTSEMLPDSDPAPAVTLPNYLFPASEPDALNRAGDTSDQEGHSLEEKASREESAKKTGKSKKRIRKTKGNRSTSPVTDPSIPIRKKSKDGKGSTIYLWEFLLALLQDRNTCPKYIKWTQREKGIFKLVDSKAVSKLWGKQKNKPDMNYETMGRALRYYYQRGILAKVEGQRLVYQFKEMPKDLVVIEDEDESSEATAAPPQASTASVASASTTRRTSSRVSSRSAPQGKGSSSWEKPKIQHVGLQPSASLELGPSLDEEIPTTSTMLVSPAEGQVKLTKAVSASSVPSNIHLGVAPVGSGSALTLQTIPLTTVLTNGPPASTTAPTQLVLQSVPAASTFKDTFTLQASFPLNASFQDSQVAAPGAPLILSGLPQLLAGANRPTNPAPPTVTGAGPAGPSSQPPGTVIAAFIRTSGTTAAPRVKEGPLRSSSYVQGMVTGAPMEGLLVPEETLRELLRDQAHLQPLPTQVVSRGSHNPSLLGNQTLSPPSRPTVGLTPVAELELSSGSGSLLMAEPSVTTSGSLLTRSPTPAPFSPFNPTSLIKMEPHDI
Chain of CRX (O43186 whole entry): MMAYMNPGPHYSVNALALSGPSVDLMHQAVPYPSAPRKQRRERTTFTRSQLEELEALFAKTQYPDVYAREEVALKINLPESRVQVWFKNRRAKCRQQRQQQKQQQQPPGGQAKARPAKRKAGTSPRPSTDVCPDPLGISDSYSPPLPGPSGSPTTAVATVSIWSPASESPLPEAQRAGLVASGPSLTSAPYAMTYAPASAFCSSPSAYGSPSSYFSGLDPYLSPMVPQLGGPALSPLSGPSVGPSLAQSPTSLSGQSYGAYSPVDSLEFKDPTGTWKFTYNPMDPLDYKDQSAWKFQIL
Chain of HSF1 (Q00613 whole entry): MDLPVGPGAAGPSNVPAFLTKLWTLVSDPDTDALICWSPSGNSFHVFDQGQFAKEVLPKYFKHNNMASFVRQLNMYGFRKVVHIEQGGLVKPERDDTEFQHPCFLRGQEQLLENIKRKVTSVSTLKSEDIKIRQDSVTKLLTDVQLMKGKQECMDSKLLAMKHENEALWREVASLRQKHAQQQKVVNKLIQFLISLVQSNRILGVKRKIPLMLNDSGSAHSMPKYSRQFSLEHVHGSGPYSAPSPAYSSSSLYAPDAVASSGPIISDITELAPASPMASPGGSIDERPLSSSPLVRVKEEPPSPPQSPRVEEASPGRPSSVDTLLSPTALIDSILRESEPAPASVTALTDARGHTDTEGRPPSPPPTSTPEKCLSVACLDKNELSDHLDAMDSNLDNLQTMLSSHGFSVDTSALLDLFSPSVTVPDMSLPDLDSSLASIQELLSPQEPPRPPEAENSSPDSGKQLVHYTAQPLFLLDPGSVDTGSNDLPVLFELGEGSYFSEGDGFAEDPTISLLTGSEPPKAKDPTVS

Consider ACTCCG, for which the binding signal with FEV is 1.49 fold enrichment (6-mer frequency, TF over GST control); with ETV5 it was 1.44 fold enrichment (6-mer frequency, TF over GST control); with HSF1, 1.16 fold enrichment (6-mer frequency, TF over GST control); in the test with SPIC, 1.35 fold enrichment (6-mer frequency, TF over GST control); with ELF4, 1.58 fold enrichment (6-mer frequency, TF over GST control); with ELK4, 1.4 fold enrichment (6-mer frequency, TF over GST control). The binding signal in the test with ETV2 was 1.4 fold enrichment (6-mer frequency, TF over GST control); with ELF3, 1.33 fold enrichment (6-mer frequency, TF over GST control); with CRX it was 1.04 fold enrichment (6-mer frequency, TF over GST control); with ETV1, 1.47 fold enrichment (6-mer frequency, TF over GST control); with ERF it was 1.37 fold enrichment (6-mer frequency, TF over GST control); in the test with ETV3L it was 1.52 fold enrichment (6-mer frequency, TF over GST control). Also, the binding signal was 1.46 fold enrichment (6-mer frequency, TF over GST control) with ETS2; 1.59 fold enrichment (6-mer frequency, TF over GST control) with SPDEF; 1.4 fold enrichment (6-mer frequency, TF over GST control) with ETV7; 1.32 fold enrichment (6-mer frequency, TF over GST control) in the test with ELF5; 1.51 fold enrichment (6-mer frequency, TF over GST control) with ETV3; 1.47 fold enrichment (6-mer frequency, TF over GST control) in the test with ETV6.
